# Laboratory results reported in PubChem BioAssay (NCATS).
# Results filed as inconclusive are left out. Where a call stands in place of a potency, no number is given. A number with no mark means an inactive call. Activity calls are given as the source filed them. Calls follow the shape of the dose curve; as a rule, active = well fitted cell-killing curve with a large enough effect; inconclusive = small, poorly fitted or top-dose-only effect, or effect the other way; inactive = flat fitted curve, though single readings scatter.
# Columns and labels:
# Assay in all cases: Primary qHTS to identify gynecologic anti-cancer compounds using libraries of approved drugs and bioactive compounds (AID 1345084); also: nearly all actives have a fitted effect of over 55% in size
# CASKI = conditions: Gynecologic cancer cell panel viability, ATPlite luminescence, 48 h; series mostly up to 57.5 µM
# How it was run: (§1)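 Five-concentration response, 48 h; readout is ATP-driven luciferase luminescence.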
# Es-2 = conditions: Gynecologic cancer cell panel viability, ATPlite luminescence, 48 h; series mostly up to 57.5 µM
# How it was run: as §1
# OV90 = conditions: Gynecologic cancer cell panel viability, ATPlite luminescence, 48 h; series mostly up to 57.5 µM
# How it was run: as §1
# HeLa = conditions: Gynecologic cancer cell panel viability, ATPlite luminescence, 48 h; series mostly up to 57.5 µM
# How it was run: as §1
# JEG-3 = conditions: Gynecologic cancer cell panel viability, ATPlite luminescence, 48 h; series mostly up to 57.5 µM
# How it was run: as §1
# Hek293T = conditions: Gynecologic cancer cell panel viability, ATPlite luminescence, 48 h, control line for the selectivity index; series mostly up to 57.5 µM
# How it was run: as §1
# Potency is read from the fitted curve at half-maximal effect.
smiles,measurement,setting,value
C[C@@H]1O[C@@H](O[C@H]2[C@H](OC(=O)[C@]34CCC(C)(C)C[C@H]3C3=CCC5[C@@]6(C)C[C@H](O)[C@H](O[C@@H]7O[C@H](CO)[C@@H](O)[C@H](O)[C@H]7O)[C@](CO)(C(=O)O)C6CC[C@@]5(C)[C@]3(C)C[C@H]4O)OC[C@H](O)[C@@H]2O)[C@H](O)[C@H](O)[C@H]1O[C@@H]1OC[C@@H](O)[C@H](O[C@@H]2OC[C@](O)(CO)[C@H]2O)[C@H]1O (some centres undefined),"activity change, negative = cytotoxicity",CASKI,-28.8% [at 6.55 µM]
same,Potency,Es-2,2.82 µM (active)
same,"activity change, negative = cytotoxicity",OV90,-28.6% [at 6.55 µM]
c1cc(NC2CCNCC2)nc(-c2cnc3ccccn23)c1,Potency,CASKI,10 µM (active)
same,Potency,Es-2,17.8 µM (active)
same,Potency,HeLa,8.91 µM (active)
same,Potency,JEG-3,inactive
same,Potency,OV90,11.2 µM (active)
Cc1cc(NC(=O)c2cccc(NC(=O)/C=C/CN(C)C)c2)ccc1Nc1nccc(-c2cccnc2)n1,Potency,Es-2,inactive
same,Potency,HeLa,inactive
same,Potency,JEG-3,inactive
same,Potency,OV90,inactive
COC1CC/C=C(\C)C(=O)Nc2cc(O)cc(c2)CC(C)CC(OC)C(O)C(C)/C=C(\C)C1OC(N)=O (centres undefined),Potency,Es-2,inactive
same,Potency,HeLa,inactive
same,Potency,OV90,8.91 µM (active)
O=C(CCl)Nc1cccc(NC2=NS(=O)(=O)c3ccccc32)c1,Potency,Es-2,inactive
same,Potency,JEG-3,inactive
same,Potency,OV90,inactive
C=C1C(=O)O[C@@H]2[C@H]3C(C)=CC(=O)C3=C(C)CC[C@@H]12,Potency,HeLa,inactive
C=C1C(=O)OC2/C=C(\COC(C)=O)CC/C=C(\C=O)CC(OC(=O)CC(C)C)C12 (centres undefined),Potency,CASKI,inactive
same,Potency,HeLa,inactive
same,Potency,Hek293T,8.91 µM (active)
C=C(C)C(=O)O[C@H]1C[C@@](C)(O)C2(O)CCC(C)(/C=C3/OC(=O)C(COC)=C31)O2 (some centres undefined),Potency,Es-2,11.2 µM (active)
same,Potency,HeLa,inactive
C=C(C)[C@@H]1CC=C(COC(=O)NC(=O)c2ncn3c(=O)n(C)nnc23)CC1,Potency,Es-2,20 µM (active)
same,Potency,HeLa,31.6 µM (active)
same,Potency,Hek293T,25.1 µM (active)
C=C1C(=O)O[C@@H]2[C@H]1CC(=O)[C@H](C)[C@@](O)(C(=O)/C=C/C)[C@H]2OC(=O)C(C)CC (some centres undefined),Potency,CASKI,10 µM (active)
same,Potency,HeLa,inactive
same,Potency,Hek293T,10 µM (active)
same,Potency,JEG-3,inactive
same,Potency,OV90,inactive
CC(C)CC(=O)c1c(O)cc2c(c1O)C(CC(C)C)C1=C(O2)C(C)(C)C(=O)C(C)(C)C1=O (centres undefined),Potency,Es-2,inactive
same,Potency,JEG-3,inactive
same,Potency,OV90,inactive
CN(C)Cc1ccc(-c2cnn3c(-c4cccc(NC(=O)c5cccc(C(F)(F)F)c5)c4)ccnc23)cc1,Potency,Es-2,inactive
same,Potency,HeLa,inactive
CN(C)CCCn1cc(C2=C(c3c[nH]c4ccccc34)C(=O)NC2=O)c2ccccc21,Potency,Es-2,28.2 µM (active)
same,Potency,Hek293T,22.4 µM (active)
same,Potency,JEG-3,inactive
CCC(C)(OC(C)=O)C(=O)O[C@H]1[C@H](OC(C)=O)[C@]2(CO)[C@H](O)[C@H](O)[C@]3(C)C(=CCC4[C@@]5(C)CC[C@H](O[C@@H]6O[C@H](C(=O)O)[C@@H](O)[C@H](O[C@@H]7OC[C@H](O)[C@H](O[C@@H]8OC[C@H](O)[C@H](O)[C@H]8O)[C@H]7O)[C@H]6O[C@@H]6O[C@H](CO)[C@@H](O)[C@H](O)[C@H]6O)C(C)(C)C5CC[C@]43C)[C@@H]2CC1(C)C (some centres undefined),"activity change, negative = cytotoxicity",Es-2,-8.22% [at 6.55 µM]
same,"activity change, negative = cytotoxicity",HeLa,-8.59% [at 6.55 µM]
same,"activity change, negative = cytotoxicity",Hek293T,-17.4% [at 6.55 µM]
same,"activity change, negative = cytotoxicity",JEG-3,-1.81% [at 6.55 µM]
Clc1ccc(Nc2nc3ccccc3c3nc(C4CCCCC4)[nH]c23)cc1Cl,Potency,CASKI,inactive
same,Potency,JEG-3,inactive
COCCNCc1ccc(-c2cc3nccc(Oc4ccc(NC(=O)C5(C(=O)Nc6ccc(F)cc6)CC5)cc4F)c3s2)nc1,Potency,Es-2,inactive
CCN(Cc1cc(Nc2nc(C)cn3c(-c4cn[nH]c4)cnc23)sn1)C(C)(C)CO,Potency,Es-2,3.16 µM (active)
same,Potency,Hek293T,3.55 µM (active)
CN(C)C(=O)COC(=O)c1cc(-c2ccc(C3CCNCC3)cc2)c2ccc(-c3ccc(C(F)(F)F)cc3)cc2c1,Potency,Es-2,inactive
same,Potency,Hek293T,inactive
same,Potency,JEG-3,inactive
CCCCNc1ncc(C(=O)NCc2ccc(-n3ccnc3)cc2)c(NC2CCC(O)CC2)n1 (centres undefined),Potency,Es-2,inactive
same,Potency,Hek293T,inactive
COc1ccc(C#Cc2ccc(C(=O)N3CCC[C@@H](O)C3)c(F)c2)cc1,Potency,Es-2,12.6 µM (active)
same,Potency,Hek293T,14.1 µM (active)
same,Potency,JEG-3,inactive
COc1cc(CCc2cc(NC(=O)c3ccc(N4CC(C)NC(C)C4)cc3)n[nH]2)cc(OC)c1 (centres undefined),Potency,CASKI,inactive
same,Potency,JEG-3,inactive
